# Reference: ChEMBL document CHEMBL3988442, “University of Dundee, Small-Polar-MMV Screening Library” (2021)
# For part of these data: Potency and affinity values are given separately.
# How the values were obtained:
# [1] = target: T1, Methionyl-tRNA synthetase, putative (Leishmania donovani (strain BPK282A1)) (UniProt E9BF75); assay: Leishmania donovani Methionine tRNA synthetase (LdMetRS):v7. Dose response assay; type: functional; design: conc 80 nM, time 150 minutes
# T1 sequence (whole entry): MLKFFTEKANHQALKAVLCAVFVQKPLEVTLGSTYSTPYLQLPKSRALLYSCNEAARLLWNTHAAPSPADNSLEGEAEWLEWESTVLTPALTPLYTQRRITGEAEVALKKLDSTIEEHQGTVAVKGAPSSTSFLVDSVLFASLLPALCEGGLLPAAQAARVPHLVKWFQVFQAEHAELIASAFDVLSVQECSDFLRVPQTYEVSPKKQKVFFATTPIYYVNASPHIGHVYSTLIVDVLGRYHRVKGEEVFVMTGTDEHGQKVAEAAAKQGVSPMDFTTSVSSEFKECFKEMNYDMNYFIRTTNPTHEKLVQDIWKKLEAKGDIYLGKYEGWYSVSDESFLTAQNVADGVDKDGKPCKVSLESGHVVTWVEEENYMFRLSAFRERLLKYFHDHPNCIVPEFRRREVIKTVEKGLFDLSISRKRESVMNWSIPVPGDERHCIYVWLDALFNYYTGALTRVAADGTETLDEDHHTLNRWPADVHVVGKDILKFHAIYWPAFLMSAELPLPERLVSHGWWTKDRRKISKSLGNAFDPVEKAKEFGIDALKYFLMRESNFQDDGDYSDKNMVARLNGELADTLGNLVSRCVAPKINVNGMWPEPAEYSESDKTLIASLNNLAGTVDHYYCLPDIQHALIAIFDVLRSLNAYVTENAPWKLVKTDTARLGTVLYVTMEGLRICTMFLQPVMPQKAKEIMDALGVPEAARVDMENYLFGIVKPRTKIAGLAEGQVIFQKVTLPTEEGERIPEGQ
# [2] = target: AMP-activated protein kinase, AMPK (Homo sapiens) (UniProt P54646+O43741+P54619+Q9UGJ0+Q9Y478+Q13131+Q9UGI9); assay: AMP-dependent Kinase enzyme assay. An in vitro enzyme assay that detects ADP turnover that is directly proportional to AMPK activity. This uses naive AMPK that is activated during the assay with MK-8722; type: functional; design: scale not given: direction of the effect not stated beside the values; details: 30 µM
# [3] = target: Protein translocase subunit SecA (Escherichia coli (strain K12)) (UniProt P10408); assay: Assay to Identify E. coli SecA ATPase Inhibitors; type: functional; design: scale not given: direction of the effect not stated beside the values; details: 30 µM
# [4] = target: T2, Ubiquitin-activating enzyme e1, putative (Leishmania donovani (strain BPK282A1)) (UniProt E9BSI1); assay: Leishmania donovani Ubiquitin Activating Enzyme (LdE1); type: functional; design: scale not given: direction of the effect not stated beside the values; details: 30 µM
# T2 sequence (whole entry): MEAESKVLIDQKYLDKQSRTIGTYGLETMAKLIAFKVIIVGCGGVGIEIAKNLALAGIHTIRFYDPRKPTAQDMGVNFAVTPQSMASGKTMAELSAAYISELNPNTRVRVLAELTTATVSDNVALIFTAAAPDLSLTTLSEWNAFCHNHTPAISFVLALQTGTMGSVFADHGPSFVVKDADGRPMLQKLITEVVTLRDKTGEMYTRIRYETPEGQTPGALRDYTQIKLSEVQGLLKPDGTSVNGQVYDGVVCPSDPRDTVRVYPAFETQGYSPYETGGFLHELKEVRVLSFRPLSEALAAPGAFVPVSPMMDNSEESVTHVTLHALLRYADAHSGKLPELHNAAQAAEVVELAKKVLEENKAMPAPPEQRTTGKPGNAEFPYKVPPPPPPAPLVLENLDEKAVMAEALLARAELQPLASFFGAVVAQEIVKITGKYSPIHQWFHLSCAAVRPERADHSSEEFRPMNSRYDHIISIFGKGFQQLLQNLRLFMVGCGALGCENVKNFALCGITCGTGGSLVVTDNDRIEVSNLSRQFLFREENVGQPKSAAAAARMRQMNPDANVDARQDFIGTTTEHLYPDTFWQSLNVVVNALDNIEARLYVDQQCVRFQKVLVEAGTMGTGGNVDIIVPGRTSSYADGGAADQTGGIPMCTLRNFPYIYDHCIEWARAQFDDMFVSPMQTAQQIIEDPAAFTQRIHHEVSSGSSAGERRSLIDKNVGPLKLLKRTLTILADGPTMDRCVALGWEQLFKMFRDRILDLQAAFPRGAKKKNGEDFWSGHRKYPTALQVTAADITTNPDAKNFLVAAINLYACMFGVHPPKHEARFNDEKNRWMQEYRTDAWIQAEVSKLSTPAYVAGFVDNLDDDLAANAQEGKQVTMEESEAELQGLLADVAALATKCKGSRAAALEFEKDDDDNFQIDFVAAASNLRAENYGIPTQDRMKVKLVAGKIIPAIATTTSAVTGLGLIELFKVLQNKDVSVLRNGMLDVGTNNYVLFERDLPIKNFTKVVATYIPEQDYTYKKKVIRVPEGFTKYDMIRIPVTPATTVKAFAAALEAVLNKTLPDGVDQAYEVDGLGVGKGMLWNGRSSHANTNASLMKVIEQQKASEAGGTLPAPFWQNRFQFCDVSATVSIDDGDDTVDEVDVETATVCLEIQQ
# [5] = target: Sialic acid-binding Ig-like lectin 9 (Homo sapiens) (UniProt Q9Y336); assay: Hs-Siglec9 ALPHAscreen SOP 20170721; design: scale not given: direction of the effect not stated beside the values; details: 10 µM
# [6] = system: Trypanosoma cruzi; assay: Trypanosoma cruzi phosphomannomutase and mannose-1-phosphate guanylyltransferase assay; type: functional; design: scale not given: direction of the effect not stated beside the values; details: 10 µM
# [7] = target: T3, Arginase-2, mitochondrial (Homo sapiens) (UniProt P78540); assay: in vitro enzyme assay to detect the production of urea directly proportional to the activity of Arginase II; type: functional; design: scale not given: in the data most compounds retested in dose-response had high values; details: 33.3 µM
# T3 sequence (whole entry): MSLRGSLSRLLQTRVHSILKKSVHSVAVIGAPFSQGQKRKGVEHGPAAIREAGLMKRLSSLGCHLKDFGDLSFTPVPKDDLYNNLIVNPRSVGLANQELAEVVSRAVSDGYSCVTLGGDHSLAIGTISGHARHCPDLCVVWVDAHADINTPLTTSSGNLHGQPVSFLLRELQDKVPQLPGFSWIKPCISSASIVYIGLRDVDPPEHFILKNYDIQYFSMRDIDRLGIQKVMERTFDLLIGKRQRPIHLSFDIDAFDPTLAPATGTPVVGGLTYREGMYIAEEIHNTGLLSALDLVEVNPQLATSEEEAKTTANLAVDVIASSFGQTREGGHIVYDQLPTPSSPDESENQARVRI
# [8] = target: T4, Proteasome subunit beta (Trypanosoma cruzi) (UniProt O96673); assay: Trypanosoma cruzi proteasome chymotrypsin-like activity (TcProtChymo) assay.; type: functional; design: scale not given: in the data most compounds retested in dose-response had high values; details: 9.37 µM
# T4 sequence (whole entry): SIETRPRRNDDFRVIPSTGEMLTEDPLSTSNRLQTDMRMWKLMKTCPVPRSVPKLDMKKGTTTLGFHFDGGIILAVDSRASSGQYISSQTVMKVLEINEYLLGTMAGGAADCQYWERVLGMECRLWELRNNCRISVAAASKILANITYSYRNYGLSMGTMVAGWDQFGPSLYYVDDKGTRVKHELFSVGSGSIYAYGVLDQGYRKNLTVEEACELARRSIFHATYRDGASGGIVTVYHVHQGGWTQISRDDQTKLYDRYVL
# [9] = species: Homo sapiens; assay: To identify inhibition of the IFN signalling (Jak-Stat) pathway via expression of an eGFP reporter gene under the control of an IFN-stimulated response element (ISRE) containing MxA promoter.; type: functional; design: scale not given: direction of the effect not stated beside the values; details: 30 µM
# [10] = target: T5, Tyrosyl-tRNA synthetase, putative (Trypanosoma cruzi (strain CL Brener)) (UniProt Q4DSP6); assay: Trypanosoma cruzi tyrosyl tRNA synthetase (TcYRS) _High Tyrosine SOP; type: functional; design: scale not given: in the data most compounds retested in dose-response had high values; details: 30 µM
# T5 sequence (whole entry): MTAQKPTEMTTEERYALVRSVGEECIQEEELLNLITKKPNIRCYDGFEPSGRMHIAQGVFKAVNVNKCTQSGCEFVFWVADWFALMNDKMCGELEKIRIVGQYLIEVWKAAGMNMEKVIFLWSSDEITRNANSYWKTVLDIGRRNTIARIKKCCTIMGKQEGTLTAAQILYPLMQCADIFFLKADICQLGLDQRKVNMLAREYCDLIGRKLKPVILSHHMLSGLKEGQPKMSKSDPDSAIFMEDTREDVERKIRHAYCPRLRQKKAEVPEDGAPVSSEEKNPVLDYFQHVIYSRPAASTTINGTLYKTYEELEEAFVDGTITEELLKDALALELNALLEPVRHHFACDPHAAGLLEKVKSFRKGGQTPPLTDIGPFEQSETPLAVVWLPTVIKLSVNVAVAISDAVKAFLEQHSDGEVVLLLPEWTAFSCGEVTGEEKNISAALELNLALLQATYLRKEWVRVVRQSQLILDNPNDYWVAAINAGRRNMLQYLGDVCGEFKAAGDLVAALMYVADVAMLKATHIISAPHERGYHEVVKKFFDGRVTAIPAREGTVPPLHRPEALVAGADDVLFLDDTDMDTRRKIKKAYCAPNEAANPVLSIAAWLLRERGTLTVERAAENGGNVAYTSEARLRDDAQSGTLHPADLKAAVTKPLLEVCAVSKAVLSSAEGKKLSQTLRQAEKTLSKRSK
# [11] = target: T5, Tyrosyl-tRNA synthetase, putative (Trypanosoma cruzi (strain CL Brener)); assay: Trypanosoma cruzi tyrosyl tRNA synthetase (TcYRS) SOP; type: functional; design: scale not given: direction of the effect not stated beside the values; details: 30 µM
# [12] = target: Chromo domain-containing protein 1 (Saccharomyces cerevisiae (strain ATCC 204508 / S288c) (Baker's yeast)) (UniProt P32657); assay: ScCHD-1 Enzyme Inhibition Assay; type: functional; design: scale not given: in the data most compounds retested in dose-response had high values; details: 30 µM
# Chain of Chromo domain-containing protein 1 (Saccharomyces cerevisiae (strain ATCC 204508 / S288c) (Baker's yeast)) (P32657 whole entry, the tested form may be a part): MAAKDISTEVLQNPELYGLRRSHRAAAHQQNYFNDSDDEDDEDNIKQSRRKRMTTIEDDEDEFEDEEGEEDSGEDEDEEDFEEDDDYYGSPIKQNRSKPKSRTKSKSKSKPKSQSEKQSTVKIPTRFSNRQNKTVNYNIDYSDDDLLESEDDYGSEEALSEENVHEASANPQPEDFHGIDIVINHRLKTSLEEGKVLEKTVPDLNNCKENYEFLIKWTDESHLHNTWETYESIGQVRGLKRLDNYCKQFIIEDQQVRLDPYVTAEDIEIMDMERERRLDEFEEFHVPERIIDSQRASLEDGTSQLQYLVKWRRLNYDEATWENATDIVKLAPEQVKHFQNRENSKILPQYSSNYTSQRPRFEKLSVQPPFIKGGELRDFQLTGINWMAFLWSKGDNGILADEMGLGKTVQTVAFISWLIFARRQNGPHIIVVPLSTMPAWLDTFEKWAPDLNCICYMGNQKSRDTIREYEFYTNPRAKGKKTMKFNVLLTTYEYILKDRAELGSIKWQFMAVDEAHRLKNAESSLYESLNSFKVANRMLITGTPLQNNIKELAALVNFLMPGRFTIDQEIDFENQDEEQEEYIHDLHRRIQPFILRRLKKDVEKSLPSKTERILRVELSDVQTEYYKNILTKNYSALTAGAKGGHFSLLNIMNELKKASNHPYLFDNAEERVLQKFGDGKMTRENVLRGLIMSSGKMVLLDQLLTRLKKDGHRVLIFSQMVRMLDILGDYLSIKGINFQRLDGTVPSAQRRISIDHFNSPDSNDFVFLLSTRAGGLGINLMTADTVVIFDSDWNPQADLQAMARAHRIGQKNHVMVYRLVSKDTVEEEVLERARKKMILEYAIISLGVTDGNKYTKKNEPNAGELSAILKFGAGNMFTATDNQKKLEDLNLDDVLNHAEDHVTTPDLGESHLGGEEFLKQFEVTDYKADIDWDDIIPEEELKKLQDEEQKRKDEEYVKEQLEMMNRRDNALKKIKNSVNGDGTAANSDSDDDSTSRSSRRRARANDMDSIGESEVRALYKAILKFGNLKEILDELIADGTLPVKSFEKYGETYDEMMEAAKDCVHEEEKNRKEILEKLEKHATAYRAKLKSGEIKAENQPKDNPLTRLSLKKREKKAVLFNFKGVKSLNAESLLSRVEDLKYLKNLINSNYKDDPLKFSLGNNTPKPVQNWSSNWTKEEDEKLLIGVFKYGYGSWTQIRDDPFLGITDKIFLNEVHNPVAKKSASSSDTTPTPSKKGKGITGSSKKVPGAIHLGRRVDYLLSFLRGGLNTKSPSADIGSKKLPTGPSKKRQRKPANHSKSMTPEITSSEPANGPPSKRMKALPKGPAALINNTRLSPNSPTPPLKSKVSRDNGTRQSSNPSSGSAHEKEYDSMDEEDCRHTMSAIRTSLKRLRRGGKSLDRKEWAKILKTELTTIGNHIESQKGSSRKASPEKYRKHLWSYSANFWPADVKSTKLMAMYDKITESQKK
# Chain of Protein translocase subunit SecA (Escherichia coli (strain K12)) (P10408 whole entry): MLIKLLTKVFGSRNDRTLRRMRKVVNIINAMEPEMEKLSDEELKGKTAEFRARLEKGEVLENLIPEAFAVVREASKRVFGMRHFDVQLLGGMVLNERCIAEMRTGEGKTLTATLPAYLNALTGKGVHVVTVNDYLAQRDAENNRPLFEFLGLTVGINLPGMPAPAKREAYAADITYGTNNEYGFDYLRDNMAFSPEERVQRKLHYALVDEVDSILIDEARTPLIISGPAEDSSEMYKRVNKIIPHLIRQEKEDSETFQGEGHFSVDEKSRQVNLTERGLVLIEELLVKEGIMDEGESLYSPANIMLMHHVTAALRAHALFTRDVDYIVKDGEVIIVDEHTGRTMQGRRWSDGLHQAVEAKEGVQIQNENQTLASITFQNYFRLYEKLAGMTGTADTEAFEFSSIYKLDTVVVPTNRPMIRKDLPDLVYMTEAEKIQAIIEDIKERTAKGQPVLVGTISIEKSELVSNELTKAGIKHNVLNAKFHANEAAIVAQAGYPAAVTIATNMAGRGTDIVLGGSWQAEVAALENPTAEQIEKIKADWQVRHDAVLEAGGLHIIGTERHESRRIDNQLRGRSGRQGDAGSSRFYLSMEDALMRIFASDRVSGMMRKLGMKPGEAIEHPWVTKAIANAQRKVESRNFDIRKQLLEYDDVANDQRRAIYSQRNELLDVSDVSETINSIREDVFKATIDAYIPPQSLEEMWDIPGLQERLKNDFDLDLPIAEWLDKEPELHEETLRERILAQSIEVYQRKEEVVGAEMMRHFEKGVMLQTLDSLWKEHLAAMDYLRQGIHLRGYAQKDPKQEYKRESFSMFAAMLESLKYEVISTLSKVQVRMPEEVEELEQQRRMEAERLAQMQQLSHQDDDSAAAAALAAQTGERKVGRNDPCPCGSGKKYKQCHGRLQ
# Chain of Sialic acid-binding Ig-like lectin 9 (Homo sapiens) (Q9Y336 whole entry): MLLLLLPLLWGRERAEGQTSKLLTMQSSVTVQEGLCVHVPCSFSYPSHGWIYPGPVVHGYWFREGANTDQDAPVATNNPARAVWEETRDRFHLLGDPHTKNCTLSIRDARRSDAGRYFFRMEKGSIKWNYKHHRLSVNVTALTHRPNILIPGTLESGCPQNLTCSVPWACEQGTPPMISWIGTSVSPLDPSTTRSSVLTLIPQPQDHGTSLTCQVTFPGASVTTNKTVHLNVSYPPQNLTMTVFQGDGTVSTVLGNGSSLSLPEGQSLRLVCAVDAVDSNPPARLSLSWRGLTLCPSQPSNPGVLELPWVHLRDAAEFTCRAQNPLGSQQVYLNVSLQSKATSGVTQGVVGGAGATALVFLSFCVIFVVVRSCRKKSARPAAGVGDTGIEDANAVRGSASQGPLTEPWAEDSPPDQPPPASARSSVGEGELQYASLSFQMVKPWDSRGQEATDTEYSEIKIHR
structure (smiles),measurement,setting,value
O=C(NCc1cnn2cccnc12)c1cccc(CC2CCNCC2)c1,PXC50,"[1]; BOTTOM 2.141206025, HILLSLOPE 1.62116593, MAX_EFFECT 62.52189142, TOP 100.0",4.14
same,PXC50,"[1]; BOTTOM 2.892347169, HILLSLOPE 1.976450586, MAX_EFFECT 93.87755102, TOP 100.0",4.43
same,PXC50,"[1]; BOTTOM 5.673984802, HILLSLOPE 1.822868055, MAX_EFFECT 90.57971014, TOP 100.0",4.44
same,Percent Effect,[2],2.98%
COc1ccc(OC)c(C2CCN(c3ccc4cc[nH]c4n3)C2)c1 (configuration not stated),PXC50,"[1]; BOTTOM 1.480634741, HILLSLOPE 1.299916262, MAX_EFFECT 56.52173913, TOP 100.0",4.07
same,PXC50,"[1]; BOTTOM -1.247583822, HILLSLOPE 1.089672094, MAX_EFFECT 58.06451613, TOP 100.0",4.11
same,PXC50,"[1]; BOTTOM -8.715782986, HILLSLOPE 1.383269592, MAX_EFFECT 51.81518152, TOP 100.0",4.09
same,PXC50,[1]; MAX_EFFECT 37.4800638,< 4
same,PXC50,[1]; MAX_EFFECT 42.80230326,< 4
O=C(CC1=CCCCC1)NCCc1csc(N2CCCC2)n1,PXC50,"[1]; BOTTOM 3.701535951, HILLSLOPE 1.30756587, MAX_EFFECT 71.01449275, TOP 100.0",4.26
same,PXC50,"[1]; BOTTOM -1.141810122, HILLSLOPE 1.921557011, MAX_EFFECT 84.15841584, TOP 100.0",4.32
same,PXC50,[1]; MAX_EFFECT 3.162055336,< 4
same,PXC50,[1]; MAX_EFFECT 8.571428571,< 4
same,PXC50,[1]; MAX_EFFECT 50.53763441,< 4
same,Percent Effect,[3],-6.52%
same,Percent Effect,[4],-5.33%
same,Percent Effect,[2],-0.418%
same,Percent Effect,[5],8.91%
same,Percent Effect,[6],15.9%
same,Percent Effect,[7],-1.56%
same,Percent Effect,[8],25.3%
same,Percent Effect,[9],-20.2%
same,Percent Effect,[10],23.5%
same,Percent Effect,[11],8.64%
same,Percent Effect,[12],33%
CC(C)Cc1ncc(CNc2cnccc2CO)s1,PXC50,[1]; MAX_EFFECT 2.711323764,< 4
same,PXC50,[1]; MAX_EFFECT 4.081632653,< 4
same,PXC50,[1]; MAX_EFFECT 4.798464491,< 4
same,PXC50,[1]; MAX_EFFECT 7.246376812,< 4
same,PXC50,[1]; MAX_EFFECT 9.632224168,< 4
Fc1cccc(N2C[C@H]3CCN(c4cccnc4)C[C@H]3C2)c1,PXC50,[1]; MAX_EFFECT 35.84229391,< 4
same,PXC50,[1]; MAX_EFFECT 42.57425743,< 4
same,PXC50,[1]; MAX_EFFECT 45.65217391,< 4
same,Percent Effect,[3],-5.24%
same,Percent Effect,[4],-27%
same,Percent Effect,[2],0.0628%
same,Percent Effect,[5],-4.58%
same,Percent Effect,[6],-1.95%
same,Percent Effect,[7],-1.67%
same,Percent Effect,[8],9.38%
same,Percent Effect,[9],31.8%
same,Percent Effect,[10],23.8%
same,Percent Effect,[11],25.6%
same,Percent Effect,[12],3.63%
FC1(F)CCN(Cc2ccncc2)CC12CCN(Cc1ccccn1)C2 (configuration not stated),PXC50,[1]; MAX_EFFECT 4.275534442,< 4
same,PXC50,[1]; MAX_EFFECT 11.44366197,< 4
same,Percent Effect,[3],-7.03%
same,Percent Effect,[4],0%
same,Percent Effect,[2],-0.894%
same,Percent Effect,[5],2.49%
same,Percent Effect,[6],-5.96%
same,Percent Effect,[7],0.319%
same,Percent Effect,[8],5.35%
same,Percent Effect,[9],17.3%
same,Percent Effect,[10],-3.24%
same,Percent Effect,[11],-5.13%
same,Percent Effect,[12],-2.99%
